Screens deposited in PubChem by National Center for Advancing Translational Sciences (NCATS).
Rows were chosen to be rich in hits. Some 3.3% of all compounds tested hit in one or more screens of this group.
LDHA block: blocks human lactate dehydrogenase A. P00338. purified LDHA, NADH/diaphorase-resazurin fluorescence; active compounds read low. activity change, % (values are at about 110 or 230 µM). 480,000 compounds, 0.15% hits; in the data active = activity change below about -30%; inconclusive = mostly about -25% to -30%;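 also: plate controls were DMSO wells for no effect and wells without enzyme for full effect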
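Enzyme activity of human lactate dehydrogenase 5 (2 nM; 0.06 mM NADH, 0.2 mM pyruvate, 5 min, RT) is measured via a resazurin/diaphorase fluorescence readout of residual NADH.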
PI5P4K alpha inh: PI5P4K alpha (human) kinase inhibition; PI5P4Kalpha enzyme, ADP-Glo luminescence, 60 min; active compounds read low; 330,000 compounds, 1.2% hits; AID 652105; max response, %; active = max response of -50% or lower; inconclusive = between -30% and -50%; inactive = -30% or higher; also: value at the top dose of about 77 µM; % is scaled to controls: 0 for no effect and ±100 for the full control effect
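ADP-Glo luminescence end-point read after a 60 min room-temperature kinase reaction of PI5P4Kalpha plus substrate, initiated with ATP at 5 microM final. Buffer: 0.038 M HEPES pH 7.4, EGTA, 0.1% CHAPS, 5% DMSO.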
PI4K2A inh: blocks human PI4K2A kinase activity | Q9BTU6 | purified PI4K2A, ADP-Glo luminescence, 1 h; active compounds read low | activity change, negative = inhibition, % at 76.9 µM | 420,000 compounds, 0.13% hits | AID 1346378; in the data active = activity change below about -50%; inconclusive = mostly about -30% to -49%;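 also: -100% = wells without enzyme as full effect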
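In this quantitative HTS, ADP production by PI4K2A was quantified luminescently after 1 h at ambient temperature; 100 microM adenosine served as plate-quality control.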
D3 ag: D3 dopamine receptor (human) agonism. D3R DiscoveRx beta-arrestin cells, luminescence, 90 min. max activation, %. 410,000 compounds, 0.58% hits. P35462; in the data active = max activation above about 30%; also: 0% is about no effect
Target sequence (P35462 whole entry, looked up): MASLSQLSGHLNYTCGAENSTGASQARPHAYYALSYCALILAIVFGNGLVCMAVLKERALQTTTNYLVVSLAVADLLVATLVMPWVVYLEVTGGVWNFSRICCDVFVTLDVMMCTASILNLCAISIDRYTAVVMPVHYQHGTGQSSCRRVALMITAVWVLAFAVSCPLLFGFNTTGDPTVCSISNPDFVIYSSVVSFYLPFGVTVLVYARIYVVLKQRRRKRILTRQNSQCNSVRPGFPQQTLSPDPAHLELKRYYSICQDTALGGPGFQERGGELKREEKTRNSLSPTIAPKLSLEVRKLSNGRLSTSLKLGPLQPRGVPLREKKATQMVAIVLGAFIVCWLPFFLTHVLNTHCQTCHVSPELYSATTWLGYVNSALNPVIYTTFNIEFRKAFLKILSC
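Cells at 1500/well, incubated overnight, then treated with pinned compounds (dopamine as control) for 90 min at 37 degrees C. DiscoveRx reagent added for 30 - 60 minutes at room temperature; luminescence read.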
DRD3 antagonist: D3 dopamine receptor (human) antagonism. P35462. D3R cells, DiscoveRx beta-arrestin luminescence, antagonist mode; active compounds read low. max response, negative = inhibition, %. 360,000 compounds, 2.5% hits. AID 652054; in the data active = max response below about -50%; inconclusive = no clear call, values can overlap the other calls; also: % is scaled to controls: 0 for no effect and ±100 for the full control effect
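Cells plated overnight at 1500 cells/well, then exposed to library compounds with dopamine controls for 90 minutes at 37 degrees C. DiscoveRx reagent added for 30–60 minutes at room temperature; luminescence read, quantitative HTS format.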
ADP-Glo counter: counter-screen for PI5P4K inhibitors: ADP-Glo detection interference, no enzyme | Potency, µM (titrated, usually from 76.9 µM), for the others: at the highest dose activity change, negative = inhibition, most hits filed as inhibitors | ADP-Glo detection counter-screen, luciferase luminescence, no enzyme | shares compounds with PI5P4K alpha inh | 1,100 tested, under 10 active; active = well fitted curve in the direction sought with a large enough effect; inconclusive = small, poorly fitted or top-dose-only effect, or another doubt; inactive = no such curve, though single readings can be large or run the other way
The depositor's hits bear a star; u = inconclusive; x = not tested or not shown.

SMILES | LDHA block | PI5P4K alpha inh | PI4K2A inh | D3 ag | DRD3 antagonist | ADP-Glo counter
CC(C)(C)c1ccc(NC(=O)C2=CC=CN3CCS(=O)(=O)N=C23)cc1 | 1 | 4 | -5 | 1 | -21 | 3%
NS(=O)(=O)c1ccc(NC(=O)CSc2nnc(-c3cccs3)o2)cc1 | x | x | -5 | x | x | x
Cc1csc(NC(=O)CCNC(=O)c2ccsc2)n1 | -8 | x | x | x | x | x
Cc1ccn2c(NC3CCCC3)c(-c3cccs3)nc2c1 | -12 | -65* | -1 | -7 | -14 | -5%
COc1n[nH]c(C(=O)Nc2nc3ccccc3s2)c1[N+](=O)[O-] | -4 | -54* | -1 | -5 | -6 | 2%
Cc1cc(SCC(=O)NCC(C)C)nc2ccccc12 | 2 | x | x | x | x | x
N#C/C(=C\c1cc(Br)c(O)c(Br)c1)c1nc2ccccc2[nH]1 | 7 | x | x | x | x | x
COC(=O)c1oc2cc(OC)ccc2c1C | 9 | x | x | x | x | x
CCCN(C(=O)c1cc(-c2ccco2)nc2ccccc12)c1c(N)n(Cc2ccccc2)c(=O)[nH]c1=O | -5 | -59* | -12 | -9 | -19 | -4%
CC1Cc2ccccc2N1C(=O)COC(=O)CCc1nc2ccccc2c(=O)[nH]1 (stereo not given) | -7 | -51* | -6 | -8 | -13 | -3%
O=C(O)c1cccc(-n2cc(-c3cccc(C(F)(F)F)c3)cn2)c1 | -3 | -62* | 3 | -2 | -16 | -4%
COc1ccc(C(=O)Oc2ccc3ccc(=O)oc3c2)cc1 | 2 | 0 | -2 | -5 | 5 | x
Cc1ccc(NC(=O)N2CCC(NC(=O)c3cccc(C)c3)CC2)cc1 | -10 | -78* | -2 | 1 | -25 | -5%
CN(Cc1cn(-c2ccccc2)nc1-c1cc2ccccc2o1)C(=O)CCC(=O)O | -10 | -59* | 3 | 46* | 2 | 0%
C/C(=N\NC(N)=O)C1=CC(C)(C)CCC1 | 3 | x | x | x | x | x
Cn1cccc1C(=O)OCc1nc2ccccc2c(=O)[nH]1 | -2 | -53* | -23 | -5 | 17 | -11%
O=C(COC(=O)COc1cccc(Br)c1)Nc1ccccc1OC(F)F | 3 | x | x | x | x | x
COc1ccccc1/C=N/NC(=O)COCC(=O)N/N=C/c1ccccc1OC | -1 | -17 | -8 | -4 | 10 | x
NC(=O)[C@H](Cc1cc2ccccc2s1)NC(=O)[C@@H]1CC2(CC(c3cccc(NC(=O)[C@@H]4CCC(=O)N4)c3)=NO2)CN1C(=O)/C=C/Sc1ccccc1 (stereo not given in full) | 0 | -18 | 1 | -11 | 2 | x
Cc1cccc(C2Nc3ccccc3C(=O)N2c2ccc(F)cc2)n1 (stereo not given) | -6 | 1 | -10 | -11 | 3 | 2%
CCC(=O)NC1=C(NC(C)c2ccccc2)C(=O)c2ccccc2C1=O (stereo not given) | 17 | 3 | -3 | 1 | -16 | x
Cc1ccc(S(=O)c2ccc(NC(=O)C3CC3)cc2C#N)cc1 (stereo not given) | -6 | -63* | -4 | 3 | -11 | -6%
C=CCc1ccccc1OCC(O)CNC1CCCC1 (stereo not given) | -2 | -6 | 0 | -8 | -2 | x
CCc1ccccc1N1CSC2=C(C#N)C(c3ccccc3F)CC(=O)N2C1 (stereo not given) | 2 | -60* | -3 | 0 | 16 | -8%
O=C(c1ccco1)N(CCC(c1ccccc1)c1ccco1)Cc1ccccc1 (stereo not given) | -1 | -60* | -9 | -9 | -8 | 2%
Cc1cccc(NC(=O)CNC(=O)c2sc3ccccc3c2Cl)n1 | -9 | -51* | 0 | -5 | 3 | -8%
CC(C)C(=O)Nc1nnc(NC(=S)Nc2ccccc2)s1 | 3 | -56* | -2 | 4 | -7 | -9%
CSc1ccc(C(=S)N2CCN(Cc3ccccc3)CC2)cc1 | 0 | 0 | -7 | -3 | u | x
Cc1nc(-c2cccc(C(F)(F)F)c2)sc1C(=O)O | -8 | -50* | -6 | 5 | -12 | 2%
COCCn1c(=S)[nH]c2cc(C(=O)NCCc3ccccc3)ccc2c1=O | -1 | -58* | -1 | 14 | 1 | 1%
